Rows were chosen to be rich in hits. Some 12% of all compounds tested hit in one or more screens of this group.
G9a inh = G9a (human) methyltransferase inhibition; hit rate 8.8% among 350,000; Potency, µM (highest dose often 102 µM), hits mostly inhibitors; G9a H3K9 monomethylation, AlphaScreen, 2 h; Q96KQ7; note: nearly all actives have a fitted effect of over 75% in size
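Quantitative HTS format: methyltransferase activity on a biotin-tagged H3K9 peptide is measured by AlphaScreen, using a rabbit anti-monomethyl-H3K9 antibody with streptavidin donor and anti-IgG acceptor beads. Final levels are 20 nM enzyme, 500 nM peptide, 20 uM SAM; 2 h RT.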
Sfp inh = blocks B. subtilis Sfp PPTase activity | Q9F4F7 | Biochemical Sfp PPTase activity, qHTS | hit rate 3.5% among 310,000 | Potency, µM, actives largely listed as inhibitors | AID 1490;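 note: the enzyme is Sfp with the accession as filed and its product quenches rhodamine fluorescence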
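Fluorescence-quenching assay with 15 nM Sfp, 5 uM rhodamine-CoA and 12.5 uM BHQ-2-labelled ybbR peptide in pH 7.6 Hepes/MgCl2 buffer. Enzyme was pre-incubated with compound for 15 min at room temperature. Rate was taken from the 30-min fluorescence change (525/598 nm).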
HP1b binding inh = inhibitors of HP1-beta chromodomain binding to methylated histone tails; P83916; AlphaScreen HP1-beta / biotin-H3K9me3 peptide binding; Potency, µM (highest dose often 114 µM), usual class: inhibitors; AID 540317; hit rate 0.56% among 390,000; note: nearly all actives have a fitted effect of over 70% in size
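Compound inhibition of the preformed complex between 50 nM HP1-beta and 50 nM biotinylated H3K9me3 peptide was read by AlphaScreen. Buffer was PBS pH 7.4 with 0.01% Tween-20. Incubations ran 30 min at room temperature, with 10 ug/mL donor/acceptor beads.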
BAZ2B inh = inhibitors of human BAZ2B bromodomain; AlphaScreen BAZ2B-H3K14Ac peptide displacement; Potency, µM (highest dose often 114 µM), hits mostly inhibitors; hit rate 4.4% among 360,000; AID 504333; note: nearly all actives have a fitted effect of over 60% in size
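Compounds, titrated to a top concentration of 110 uM, were incubated 30 min at room temperature with preformed BAZ2B/acetyl-K14 H3 peptide complex (50 nM each). Proximity signal was measured by AlphaScreen after 20 min with beads.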
JMJD2A Tudor = inhibitors of human JMJD2A Tudor domain; AlphaScreen JMJD2A-Tudor / H3K4me3 peptide binding; Potency, µM (highest dose often 114 µM), usual class: inhibitors; hit rate 4.4% among 390,000; note: nearly all actives have a fitted effect of over 50% in size
Target sequence (O75164 whole entry, looked up, the tested form may be a part): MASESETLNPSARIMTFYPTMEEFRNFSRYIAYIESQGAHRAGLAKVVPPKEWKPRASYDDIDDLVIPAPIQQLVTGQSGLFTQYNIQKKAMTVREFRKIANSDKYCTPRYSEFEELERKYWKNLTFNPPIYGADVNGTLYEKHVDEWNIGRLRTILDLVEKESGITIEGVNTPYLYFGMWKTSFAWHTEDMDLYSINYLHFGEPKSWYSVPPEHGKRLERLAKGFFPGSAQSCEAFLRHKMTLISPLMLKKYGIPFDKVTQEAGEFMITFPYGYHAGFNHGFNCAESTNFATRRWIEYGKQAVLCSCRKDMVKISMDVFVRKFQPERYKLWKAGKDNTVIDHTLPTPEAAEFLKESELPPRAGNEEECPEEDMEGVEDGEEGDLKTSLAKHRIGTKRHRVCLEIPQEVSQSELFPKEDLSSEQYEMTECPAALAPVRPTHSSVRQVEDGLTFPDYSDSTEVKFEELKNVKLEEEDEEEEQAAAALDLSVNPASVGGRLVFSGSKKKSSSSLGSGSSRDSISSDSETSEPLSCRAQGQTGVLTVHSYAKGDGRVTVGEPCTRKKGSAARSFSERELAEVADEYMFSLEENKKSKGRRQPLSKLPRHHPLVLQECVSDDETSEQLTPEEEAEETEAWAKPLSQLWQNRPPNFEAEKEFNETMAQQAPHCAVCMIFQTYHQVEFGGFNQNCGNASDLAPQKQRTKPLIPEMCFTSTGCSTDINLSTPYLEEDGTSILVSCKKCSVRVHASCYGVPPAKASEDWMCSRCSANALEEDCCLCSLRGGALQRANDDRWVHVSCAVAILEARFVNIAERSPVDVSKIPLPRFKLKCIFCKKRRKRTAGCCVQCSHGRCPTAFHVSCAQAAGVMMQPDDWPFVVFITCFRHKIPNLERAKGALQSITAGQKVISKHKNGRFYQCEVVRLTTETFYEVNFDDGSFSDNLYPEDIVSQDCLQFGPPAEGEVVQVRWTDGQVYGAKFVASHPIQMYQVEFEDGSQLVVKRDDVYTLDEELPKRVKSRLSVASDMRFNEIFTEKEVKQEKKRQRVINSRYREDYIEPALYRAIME
A number is an active result; n = inactive; u = inconclusive; x = not tested or not shown; ! = a repeat was not active; [ ] = another dose, or the depositor's remark. Calls come from the whole dose curve; as a rule, active = well fitted curve in the direction sought with a large enough effect; inconclusive = small, poorly fitted or top-dose-only effect, or another doubt; inactive = no such curve, though single readings can be large; an effect the other way counts as inactive or inconclusive.

SMILES	G9a inh	Sfp inh	HP1b binding inh	BAZ2B inh	JMJD2A Tudor
COC(=O)c1cccc(C23CC4(C2)[C@H](CN(C)[C@@H]4c2ccccc2)C3c2ccc(Cl)nc2)c1 (some centres not stated)	x	n	x	x	x
N=C(N)N=Nc1c(O)[nH]c2ccc(Br)cc12	u	n	n	u	n
COc1ccc(NC(=O)Cc2csc(COc3cccc(C)c3)n2)c(OC)c1	n	x	n	n	n
Oc1ccc(CCNc2c3ccccc3nc3ccccc23)cc1O	n[0.501 µM]	u	n	u	28.2µM
COC(=O)c1cc(C(=O)c2ccc(Cl)cc2)n2c(=O)/c(=C\N(C)C)sc12	n	n	n	n	n
CC(C)(C)NC(=O)CSc1ncnc2c1nnn2Cc1ccccc1Cl	n	n	n	n	50µM
c1ccc(-c2noc(CN3CCN(c4ccccc4)CC3)n2)cc1	n	n	n	n	n
Cc1nc(S/C(=C/c2ccc(-c3cc(Cl)ccc3C)o2)C(=O)O)n[nH]1	x	u	n	n	44.7µM
O=c1c2ccccc2oc2ccc(-c3ccc4cc[nH]c4c3)cc12	x	x	n	x	n
O=S(=O)(c1ccc(F)cc1)N1CCN(c2nc(-c3ccccc3)nc3ccccc23)CC1	x	x	n	x	n
CCN1C(=O)C(CC(=O)Nc2ccc(OC)cc2)N(CCCN2CCN(c3ccc(OC)cc3)CC2)C1=S (configuration not stated)	u	n	n	32µM	50µM
N=C(N)SCc1ncccc1O	17.8µM	n	n	u	u
CCCN(C(=O)c1ccc(OCC(C)C)cc1)c1c(N)n(Cc2ccccc2)c(=O)[nH]c1=O	n	x	n	n	n
COC(=O)NC(c1cccc(C)c1)[C@@]1(C(=O)OC)CCCC1=O (some centres not stated)	x	n	x	x	x
O=C(/N=C1\NC(=O)C(F)(C(F)(F)F)S1)NC1CCCCC1 (configuration not stated)	3.16µM	12.6µM	u	n	50.1µM
COc1ccc2c(c1)CCc1c(C(=O)Nc3c(C)nn(Cc4c(Cl)cccc4Cl)c3C)noc1-2	n	x	n	n	n
COc1ccc(C(=O)Nc2nc3nc(-c4ccccc4)cc(=O)n3[nH]2)cc1	u	n	n	n	n
Cn1c2c(c3cnc4cc(Cl)ccc4c31)CNCC2	x	x	n	x	n
Oc1ccc2ccccc2c1N=Nc1ccccc1F	2.2µM	n	u	2.8µM	3.5µM
c1ccc(-c2ccccc2OCCCCN2CCCCC2)cc1	13µM	n	n	79µM	40µM
Cc1cc(C)cc(Oc2cc(NC(=O)c3cn(C)nc3C)cc([N+](=O)[O-])c2)c1	n	n	n	n	n
O=C(/C=C/c1ccco1)NCC1OCCc2ccccc21 (configuration not stated)	n[12.7 µM]	22µM	32µM	45µM	50µM
CCc1ccc2nc(N3C(=O)C(O)=C(C(=O)c4ccco4)C3c3cccs3)sc2c1 (configuration not stated)	u	n	u	50.1µM	u
CCCCCC1NC(=O)NC1CCCCCC(=O)O (configuration not stated)	n[12.7 µM]	n	n	n	n
Cc1cc(=O)n2cccc(O)c2n1	x	56µM	n	13µM	u
SMILES	G9a inh	Sfp inh	HP1b binding inh	BAZ2B inh	JMJD2A Tudor
Oc1c(C(c2ccccc2)N2CCC3(CC2)OCCO3)sc2nc(-c3ccco3)nn12 (configuration not stated)	n	x	n	n	n
CCC(=O)NC(Nc1sc2c(c1C(=O)OC)CCC2)C(Cl)(Cl)Cl (configuration not stated)	n	20µM	n	u	n
CC(C)CSc1n[nH]c(=S)s1	1.8µM	35µM	28µM	50µM	8.9µM
Cn1c(CBr)c(C(=O)c2ccc([N+](=O)[O-])cc2)c(=O)n(C)c1=O	28.2µM	u	n	n	n
O=C(COc1cccc2ccccc12)Nc1cc(Cl)ccc1C(=O)O	n	n	n	n	n
O=C(CCS(=O)(=O)c1cc2c3c(c1)CCN3C(=O)CC2)Nc1cccc(Br)c1	u	x	n	n	79µM
COCCNc1ncnc2ccc(-c3ccoc3)cc12	n[0.501 µM]	n	x	x	x
CCOC(=O)CN1NC2(CCC(C)CC2)NC1=S (configuration not stated)	25.1µM	35.5µM	n	u	28.2µM
CCOC(=O)c1c(-c2ccccc2)oc2ccc(NS(=O)(=O)c3cc(C)c(C)cc3C)cc12	n	x	n	n	n
Cc1ccc(NC(=O)C(OC(=O)c2ccc(C=O)cc2)c2ccccc2)cc1Cl (configuration not stated)	u	n	n	n	n
CC(C)S(=O)(=O)c1csc(C(=O)NN)c1-n1cccc1	n	n	n	u	n
CCn1cnc2cc(NCc3ccccc3Cl)ccc21	45µM	n	u	u	u
COc1ccc(O[C@H]2C=C[C@@H](c3ccccc3)O[C@@H]2CO/N=C(\C)CCN2CCCCc3nc(C)c(C)cc32)cc1	40µM	n	x	u	x
NC(=S)n1[nH]c(-c2ccc([N+](=O)[O-])cc2)c(N=Nc2cccc(Cl)c2)c1=O	35.5µM	n	n	u	39.8µM
COc1ccc(C2=Nn3c(nnc3-c3ccccc3C)SC2)cc1	x	44.7µM	x	x	n
N#Cc1cc2c(nc1SCc1ccccc1)CCCC2	n	n	n	n	n
CC1CCCN(C(=O)C(=O)c2cn(CC(=O)N3CCCCCC3)c3ccccc23)C1 (configuration not stated)	n	n	n	n	n
Cc1[nH]c2ccc(F)cc2c1CCN(Cc1cccnc1)C(=S)Nc1cccc(F)c1	u	n	n	32µM	u
Cc1nccn1CC(=O)c1ccc(O)c(O)c1	n[0.501 µM]	x	n	56.2µM	20µM
CC1CCN(C(=O)CCNS(=O)(=O)c2ccc(Cl)cc2)CC1	n	n	n	n	n
CCOC(=O)c1c(NC(=O)CSc2ncn[nH]2)sc(C)c1C	45µM	n	n	n	n
O=[N+]([O-])c1cc(-c2cnc3ccccc3n2)ccc1Oc1ccc(Cl)cc1	14.1µM	n	n	u	n
CCCn1[nH]cc(SC)c(=O)c1=O	u	n	n	u	25.1µM
C=C(C)CN1C(=O)c2ccccc2C1=O	n	n	n	n	n
O=S(=O)(NC1=NCCCCC1)c1ccc(Cl)cc1Cl	n[12.7 µM]	x	n	n	n
